Only some compounds are listed: those with a hit (about 3% of all), similar ones and a draw of the others.
Nrf2 activator – qHTS of Nrf2 Activators; AREc32 ARE-luciferase reporter (MCF7-derived line), luminescence, 24 h; Potency, µM (doses to about 46.1 µM), for the others: at the top dose activation, actives largely listed as activators; actives 0.31% (n = 410,000); note: % of control where 0% means no effect; nearly all actives have a fitted effect of over 65% in size
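Steps: seed AREc32_Fluc cells (1000/well, 5% FBS OPTI-MEM); incubate overnight at 37 deg C; add 23 nL compound; incubate 24 hr; add Steady-Glo; hold 30 min RT; read luminescence.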
GALK inhibitor – qHTS Assay for Inhibitors of Human Galactokinase (GALK); AID 1868, 2009; P51570; actives 0.007% (n = 270,000); Potency, µM (doses to about 57.5 µM), without a hit: at the highest dose activity change, negative = inhibition, actives largely listed as inhibitors; Purified GALK, Kinase-Glo residual ATP luminescence; note: % is set by controls: 0 for no effect and ±100 for the full control effect
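ATP-depletion format; final 35 uM ATP, 100 uM D-galactose, 5 nM enzyme; pH 8.0 HEPES/Mg2+ buffer; 60 min RT; luminescence read 10 min after detection reagent.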
A549 tox – Nrf2 qHTS screen for inhibitors: counterscreen for cytotoxicity | Potency, µM (series often up to 46 µM), for inactives: at the highest dose activity change, negative = cytotoxicity, most hits filed as inhibitors | AID 504648, 2011 | A549 ARE-Fluc cells, CellTiter-Fluor viability, 18-24 h | actives 0.16% (n = 390,000); note: % is set by controls: 0 for no effect and ±100 for the full control effect
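Cytotoxicity counterscreen: CellTiter-Fluor fluorescence was measured in A549 ARE_Fluc cells after 18-24 h of compound exposure in a concentration series. The subsequent BugLite luminescent read reports ARE-luciferase activity.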
rTrxR1 inhibitor – qHTS Assay for Inhibitors of Mammalian Selenoprotein Thioredoxin Reductase 1 (TrxR1): qHTS. recombinant rTrxR1, NADPH fluorescence consumption, selenite substrate. Potency, µM (top dose mostly 114 µM), for inactives: top-dose activity change, negative = inhibition, hits mostly inhibitors. Thioredoxin reductase 1, cytoplasmic (Rattus norvegicus), O89049. actives 1% (n = 390,000). AID 588453, 2011; note: % is set by controls: 0 for no effect and ±100 for the full control effect; nearly all actives have a fitted effect of over 65% in size
Target sequence (O89049 whole entry, looked up): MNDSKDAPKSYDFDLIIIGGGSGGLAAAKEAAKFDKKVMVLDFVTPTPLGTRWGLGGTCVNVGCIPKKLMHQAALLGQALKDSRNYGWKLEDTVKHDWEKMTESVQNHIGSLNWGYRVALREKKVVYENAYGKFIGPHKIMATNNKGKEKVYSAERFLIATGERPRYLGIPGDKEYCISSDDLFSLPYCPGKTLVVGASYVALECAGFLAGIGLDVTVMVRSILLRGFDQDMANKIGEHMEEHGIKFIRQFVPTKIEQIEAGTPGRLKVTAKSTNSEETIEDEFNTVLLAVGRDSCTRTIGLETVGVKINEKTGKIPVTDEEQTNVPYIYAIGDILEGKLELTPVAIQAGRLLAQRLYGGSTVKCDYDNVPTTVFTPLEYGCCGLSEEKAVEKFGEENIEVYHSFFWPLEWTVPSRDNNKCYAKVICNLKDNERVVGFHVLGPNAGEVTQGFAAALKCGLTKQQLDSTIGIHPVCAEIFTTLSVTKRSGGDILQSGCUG
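Rat TrxR1 (90 nM in the dispensed reagent) was pre-reduced with 400 uM NADPH for 5 min at room temperature, then incubated with compound for 15 min. After 400 uM selenite was added, NADPH fluorescence (Ex 340/Em 450 nm) was followed for 8 min.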
Nrf2 inh – Nrf2 qHTS screen for inhibitors. actives 2.1% (n = 360,000). AID 504444, 2011. A549 ARE-Fluc reporter, luciferase luminescence, 18-24 h. Potency, µM (doses to about 46 µM), without a hit: at the top dose activity change, negative = inhibition, usual class: inhibitors; note: % is set by controls: 0 for no effect and ±100 for the full control effect; nearly all actives have a fitted effect of over 60% in size
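Quantitative HTS in A549 cells stably bearing an antioxidant response element-firefly luciferase construct. Inhibition of Nrf2-driven transcription was scored by luminescence after 18-24 h of compound exposure at 37 °C.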
TrxR1 substrate – qHTS Assay for Substrates of Mammalian Selenoprotein Thioredoxin Reductase 1 (TrxR1): qHTS | purified TrxR1 substrate turnover, NADPH consumption readout | Potency, µM (highest dose often 114 µM), without a hit: at the highest dose activity change, negative = substrate turnover | actives 0.01% (n = 390,000) | AID 588456, 2011; note: % is set by controls: 0 for no effect and ±100 for the full control effect; nearly all actives have a fitted effect of over 50% in size
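Rat TrxR1, dispensed at 90 nM, was prereduced with 400 uM NADPH (final) for 5 min at ~22 deg C, then incubated with compound 15 min before 400 uM selenite. A first-read NADPH fluorescence drop versus no-compound background flagged substrates.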
* marks the source's active call; other numbers are inactive results; [ ] = dose if it differs, or a comment. Calls come from the whole dose curve; as a rule, active = well fitted curve in the direction sought with a large enough effect; inconclusive = small, poorly fitted or top-dose-only effect, or another doubt; inactive = no such curve, though single readings can be large; an effect the other way counts as inactive or inconclusive. Potency is the fitted concentration of half-maximal effect.

Screening COc1ccccc1-c1nnc(NC(=O)CCS(=O)(=O)c2ccc(F)cc2)o1 returned Nrf2 activator 22µM*.
Screening Cc1ccc(NC(=O)c2ccc(S(=O)(=O)N3CCCCCC3)cc2)nc1 returned Nrf2 activator 6%, A549 tox 2%, rTrxR1 inhibitor 33%, Nrf2 inh inconclusive and TrxR1 substrate 11%.
`COc1ccc(-c2ccc3oc(-c4ccc(OC)cc4)c(C#CCO)c3c2)cc1` gave Nrf2 activator 3%, A549 tox -15%, rTrxR1 inhibitor 54%, Nrf2 inh 8.2µM* and TrxR1 substrate 40%.
COCCCNc1oc(-c2ccc(COc3ccc(Cl)cc3)o2)nc1C#N was read as Nrf2 activator 5%, A549 tox -14%, rTrxR1 inhibitor 8%, Nrf2 inh 23µM* and TrxR1 substrate 5%.
`CCc1cc(C=C(Cl)Cl)oc(=O)c1C` gave Nrf2 activator 14µM*, GALK inhibitor 3%, A549 tox -20%, rTrxR1 inhibitor 18%[57.1 µM], Nrf2 inh -14% and TrxR1 substrate 13%[57.1 µM].
For COc1ccc(-c2nnc(SCC(=O)N3CCC(C)CC3)o2)cc1 the results were Nrf2 activator -1%, A549 tox -9%, rTrxR1 inhibitor 5%, Nrf2 inh -28% and TrxR1 substrate 5%.
`Cc1cccc(-c2ccc3ncnc(NCc4cccs4)c3c2)c1` gave Nrf2 activator -1%, A549 tox -3%, rTrxR1 inhibitor 19%[57.1 µM], Nrf2 inh 21µM* and TrxR1 substrate 10%.
COC(=O)C1=C(C)N(CCc2ccccc2)C(=O)/C1=C\c1ccco1 was read as Nrf2 activator 8%, GALK inhibitor 1%, A549 tox -2%, rTrxR1 inhibitor inconclusive, Nrf2 inh 4% and TrxR1 substrate -7%.
Cc1ccsc1C1NC(=O)c2c(sc3c2CCCC3)N1 (stereo not given) was read as Nrf2 activator 7%, GALK inhibitor 1%, A549 tox -3%, rTrxR1 inhibitor 45µM*, Nrf2 inh inconclusive and TrxR1 substrate 0%.
CCc1ccc(N2CCn3c2nc2c3c(=O)n(Cc3ccc(F)cc3)c(=O)n2C)cc1 was read as Nrf2 activator 1%, A549 tox -14%, rTrxR1 inhibitor 22%, Nrf2 inh inconclusive and TrxR1 substrate 11%[11.4 µM].
`Cc1c(CC(=O)N2CCCCC2)c(=O)oc2cc(O)ccc12` gave Nrf2 activator 0%, A549 tox 7%, rTrxR1 inhibitor 56µM*, Nrf2 inh 13% and TrxR1 substrate 925%.
`O=C(CCl)Nc1ccccc1Sc1ccc(Cl)cc1` gave Nrf2 activator -2%, GALK inhibitor 0%, A549 tox -21%, rTrxR1 inhibitor 8.9µM*, Nrf2 inh -10% and TrxR1 substrate -9%.
Screening N#Cc1c(NC(=O)CSc2ncn[nH]2)sc2c1CCCC2 returned Nrf2 activator -2%, GALK inhibitor 0%, A549 tox -6%, rTrxR1 inhibitor -4%[57.1 µM], Nrf2 inh 4.1µM* and TrxR1 substrate 7%[57.1 µM].
For CCOc1ccc(-c2n[nH]c3c2C(c2cccs2)N(c2ccc(Br)cc2)C3=O)cc1 (stereo not given) the results were Nrf2 activator 0%, A549 tox -24%, rTrxR1 inhibitor -6%, Nrf2 inh 23µM* and TrxR1 substrate -9%.
`COc1ccc(N2CCN(CCCNC(=O)C3CCC(CNc4nc(=S)[nH]c5ccccc45)CC3)CC2)cc1` (stereo not given) gave Nrf2 activator 0%, GALK inhibitor -1%, A549 tox inconclusive, rTrxR1 inhibitor 15%[57.1 µM], Nrf2 inh 6.5µM* and TrxR1 substrate 3%[57.1 µM].
